Three compounds from PubChem BioAssay (EPA / NIEHS) can be followed below.

Read-out in assay [1]: C-C motif chemokine 2 (Homo sapiens) (UniProt P13500)
The experiment in a line: BSK_KF3CT_MCP1: BioMAP Diversity Plus: KF3CT Assay for Monocyte Chemoattractant Protein 1 (MCP1/CCL2) Biomarker Activity (AID 2283073). Conditions: primary human keratinocytes with fibroblasts; actives raise or lower the signal. The method in brief:
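Biomarker MCP-1 is measured by ELISA in primary human keratinocytes co-cultured with foreskin fibroblasts, 24 h after chemical treatment; DMSO serves as the negative control and activity baseline.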

Read-out in assay [2]: Matrix Metallopeptidase 9 (MMP9), MMP9 (gene 4318)
The experiment in a line: BSK_KF3CT_MMP9: BioMAP Diversity Plus: KF3CT Assay for Matrix Metallopeptidase 9 (MMP9) Biomarker Activity (AID 2283074).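 On AC50: MMP9 protein level quantified by ELISA in the co-culture.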 Conditions: primary human keratinocytes with fibroblasts; actives raise or lower the signal. The procedure, abridged:
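Human keratinocyte and foreskin fibroblast co-culture exposed to chemicals for 24 h; MMP9 biomarker measured by ELISA, bidirectional fitting relative to DMSO; cytotoxicity tracked by SRB total protein staining in parallel cultures.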

Read-out in assay [3]: urokinase plasminogen activator (uPA), PLAU (gene 5328)
The experiment in a line: BSK_KF3CT_uPA: BioMAP Diversity Plus: KF3CT Assay for urokinase plasminogen activator (uPA) Biomarker Activity (AID 2283075). Conditions: primary human keratinocytes with fibroblasts; actives raise or lower the signal. The procedure, abridged: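 Primary human keratinocyte/foreskin fibroblast co-culture exposed to chemical; uPA measured by ELISA at 24 h. Bidirectional fit versus DMSO, with parallel SRB total-protein staining for cytotoxicity.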

Read-out in assay [4]: CD40, CD40 (gene 958)
The experiment in a line: BSK_LPS_CD40: BioMAP Diversity Plus: LPS Assay for CD40 Biomarker Activity (AID 2283076). The settings on record: primary human HUVEC with PBMC; actives raise or lower the signal. The procedure, abridged:
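Using a multiplexed primary human co-culture (umbilical vein endothelium plus PBMC), CD40 was read by ELISA 24 h after dosing, with cytotoxicity tracked by sulforhodamine B staining of parallel cultures and activity fitted bidirectionally versus DMSO.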

Read-out in assay [5]: E-selectin (Homo sapiens) (UniProt P16581)
The experiment in a line: BSK_LPS_Eselectin: BioMAP Diversity Plus: LPS Assay for Eselectin Biomarker Activity (AID 2283077). Conditions: primary human HUVEC with PBMC; actives raise or lower the signal. The procedure, abridged: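 Dose chemical onto LPS-driven HUVEC/PBMC co-culture; after 24 h, run ELISA for E-selectin; fit up- and down-going responses relative to DMSO control.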

Read-out in assay [6]: Interleukin-8 (IL8), CXCL8 (gene 3576)
The assay can be described thus: BSK_LPS_IL8: BioMAP Diversity Plus: LPS Assay for Interleukin-8 (IL8) Biomarker Activity (AID 2283078). The settings on record: primary human HUVEC with PBMC; actives raise or lower the signal. The method in brief: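 In this LPS system, chemical-treated human umbilical vein endothelium/PBMC co-cultures were harvested at 24 h for IL-8 ELISA.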

A short description of assay [7]: BSK_LPS_SRB: Viability Assessment in the BioMAP Diversity Plus: LPS Assay (AID 2283079).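 Further: total protein by sulforhodamine B absorbance as a cytotoxicity measure; measured one day after compound addition; fitted in both directions against DMSO so loss or gain of signal counts.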 The settings on record: primary human HUVEC with PBMC. The method in brief:
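Cytotoxicity endpoint in human endothelial–PBMC co-culture: 24 h exposure, then SRB (0.1%) staining, 560 nm read.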

Read-out in assay [8]: Interleukin-1 alpha (IL1a), IL1A (gene 3552)
The experiment in a line: BSK_LPS_IL1a: BioMAP Diversity Plus: LPS Assay for Interleukin-1 alpha (IL1a) Biomarker Activity (AID 2283080). Conditions: primary human HUVEC with PBMC; actives raise or lower the signal. The method in brief: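 Primary human HUVEC and PBMC co-culture stimulated with LPS is dosed and harvested at 24 h. Both increases and decreases in ELISA-measured IL-1a are scored relative to DMSO.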

Read-out in assay [9]: Monocyte Chemoattractant Protein-1 (MCP1), CCL2 (gene 6347)
The assay can be described thus: BSK_LPS_MCP1: BioMAP Diversity Plus: LPS Assay for Monocyte Chemoattractant Protein-1 (MCP1) Biomarker Activity (AID 2283081).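 On AC50: secreted MCP-1 protein quantified by ELISA in culture supernatant.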 The settings on record: primary human HUVEC with PBMC; actives raise or lower the signal. The method in brief:
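Values derive from bidirectional fitting against DMSO of ELISA-measured MCP-1 in a human primary endothelial and mononuclear cell co-culture, 24 h after chemical addition under LPS activation.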

Assay [10] can be described thus: BSK_LPS_PGE2: BioMAP Diversity Plus: LPS Assay for Prostaglandin E2 (PGE2) Biomarker Activity (AID 2283082).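 On AC50: secreted prostaglandin E2 measured by ELISA in LPS-stimulated co-culture.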 The settings on record: primary human HUVEC with PBMC; actives raise or lower the signal. The procedure, abridged:
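HUVEC plus human PBMC co-culture stimulated with LPS; secreted PGE2 quantified by ELISA 24 h after chemical dosing. Activity fitted bidirectionally against DMSO baseline; parallel SRB staining (0.1% SRB after 10% TCA fixation, 560 nm) flags overt cytotoxicity.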

Read-out in assay [11]: Macrophage colony-stimulating factor (MCSF), CSF1 (gene 1435)
The assay can be described thus: BSK_LPS_MCSF: BioMAP Diversity Plus: LPS Assay for Macrophage colony-stimulating factor (MCSF) Biomarker Activity (AID 2283083). The settings on record: primary human HUVEC with PBMC; actives raise or lower the signal. The procedure, abridged:
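Bidirectional fit versus DMSO of ELISA-measured M-CSF in co-cultured human umbilical vein endothelial cells and PBMC, sampled 24 h after dosing.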

Read-out in assay [12]: Tissue Factor, F3 (gene 2152)
The experiment in a line: BSK_LPS_TissueFactor: BioMAP Diversity Plus: LPS Assay for Tissue Factor Biomarker Activity (AID 2283084). Conditions: primary human HUVEC with PBMC; actives raise or lower the signal. The procedure, abridged: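 Read-out: CD142 ELISA, 24 h. System: LPS-driven human endothelial/PBMC co-culture. Analysis: up- or down-signal fitted against DMSO.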

Read-out in assay [13]: Tumor necrosis factor (Homo sapiens) (UniProt P01375)
The experiment in a line: BSK_LPS_TNFa: BioMAP Diversity Plus: LPS Assay for Tumour Necrosis Factor alpha (TNFa) Biomarker Activity (AID 2283085). Conditions: primary human HUVEC with PBMC; actives raise or lower the signal. The procedure, abridged: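 Human umbilical vein endothelial cells co-cultured with PBMC and stimulated with LPS. TNFa was measured by ELISA 24 h after chemical dosing, fitted bidirectionally relative to DMSO.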

Read-out in assay [14]: Vascular cell adhesion molecule 1 (VCAM1), VCAM1 (gene 7412)
The assay can be described thus: BSK_LPS_VCAM1: BioMAP Diversity Plus: LPS Assay for Vascular cell adhesion molecule 1 (VCAM1) Biomarker Activity (AID 2283086). The settings on record: primary human HUVEC with PBMC; actives raise or lower the signal. The method in brief: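 Human umbilical vein endothelial cells co-cultured with PBMC and stimulated with LPS; VCAM-1 measured by ELISA 24 h after dosing. Bidirectional curve fitting against DMSO baseline; cytotoxicity tracked in parallel by SRB total-protein staining.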

Read-out in assay [15]: CD38, CD38 (gene 952)
The assay can be described thus: BSK_SAg_CD38: BioMAP Diversity Plus: SAg Assay for CD38 Biomarker Activity (AID 2283087). The settings on record: primary human HUVEC with PBMC; actives raise or lower the signal. The procedure, abridged:
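Human HUVEC plus PBMC co-culture stimulated with superantigen; CD38 measured by ELISA 24 h after chemical dosing. Fluorescence read-out, bidirectional fit against DMSO; cytotoxicity tracked in parallel by SRB and Alamar Blue.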

Read-out in assay [16]: CD40, CD40 (gene 958)
The assay can be described thus: BSK_SAg_CD40: BioMAP Diversity Plus: SAg Assay for CD40 Biomarker Activity (AID 2283088). Conditions: primary human HUVEC with PBMC; actives raise or lower the signal. The procedure, abridged: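 Endpoint derived by fitting increases or decreases versus DMSO controls. CD40 is detected by fluorescence ELISA in a human vascular co-culture of endothelium and PBMC at 24 h.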

Read-out in assay [17]: CD69, CD69 (gene 969)
The assay can be described thus: BSK_SAg_CD69: BioMAP Diversity Plus: SAg Assay for CD69 Biomarker Activity (AID 2283089).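 On AC50: cell surface CD69 protein quantified by ELISA with fluorescence detection.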 The settings on record: primary human HUVEC with PBMC; actives raise or lower the signal. The method in brief: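 Values derive from bidirectional fitting relative to DMSO vehicle. Cells: umbilical vein endothelium plus peripheral blood mononuclear cells, treated 24 h before fluorescent ELISA for CD69.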

Read-out in assay [18]: Monocyte Chemoattractant Protein-1 (MCP1), CCL2 (gene 6347)
The experiment in a line: BSK_SAg_MCP1: BioMAP Diversity Plus: SAg Assay for Monocyte Chemoattractant Protein-1 (MCP1) Biomarker Activity (AID 2283090). The settings on record: primary human HUVEC with PBMC; actives raise or lower the signal. The procedure, abridged:
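MCP-1 levels in the endothelial–PBMC SAg co-culture were quantified by ELISA at 24 h post-dosing; both increases and decreases versus DMSO scored. Cytotoxicity monitored by SRB total protein in parallel cultures.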

Read-out in assay [19]: E-selectin (Homo sapiens) (UniProt P16581)
The assay can be described thus: BSK_SAg_Eselectin: BioMAP Diversity Plus: SAg Assay for Eselectin Biomarker Activity (AID 2283091). Conditions: primary human HUVEC with PBMC; actives raise or lower the signal. The procedure, abridged: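 Endpoint values derive from bidirectional fitting relative to DMSO, using ELISA-measured E-selectin in a human vascular co-culture (umbilical vein endothelium plus PBMC) sampled 24 h after dosing.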

Read-out in assay [20]: Monokine induced gamma interferon (MIG), CXCL9 (gene 4283)
The assay can be described thus: BSK_SAg_MIG: BioMAP Diversity Plus: SAg Assay for Monokine induced gamma interferon (MIG) Biomarker Activity (AID 2283092). The settings on record: primary human HUVEC with PBMC; actives raise or lower the signal. The procedure, abridged:
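Values reflect bidirectional fitting of ELISA-measured MIG against DMSO vehicle, taken 24 h after dosing of a co-culture of human umbilical vein endothelial cells and peripheral blood mononuclear cells.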

Activity calls are given as the source filed them. How the source made its calls: active means hit-call score of the fitted dose curve at least 0.9, where 1 is the maximum; inactive means score below 0.9.

Tumor necrosis factor (Homo sapiens), sequence (P01375 whole entry, looked up): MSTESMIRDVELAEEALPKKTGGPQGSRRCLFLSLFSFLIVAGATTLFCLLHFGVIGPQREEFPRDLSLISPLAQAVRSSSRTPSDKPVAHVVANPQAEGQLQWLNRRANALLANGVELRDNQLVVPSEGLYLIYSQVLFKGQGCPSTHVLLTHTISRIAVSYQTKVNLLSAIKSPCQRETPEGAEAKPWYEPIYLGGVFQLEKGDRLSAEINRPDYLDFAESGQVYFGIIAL
E-selectin (Homo sapiens), sequence (P16581 whole entry, looked up): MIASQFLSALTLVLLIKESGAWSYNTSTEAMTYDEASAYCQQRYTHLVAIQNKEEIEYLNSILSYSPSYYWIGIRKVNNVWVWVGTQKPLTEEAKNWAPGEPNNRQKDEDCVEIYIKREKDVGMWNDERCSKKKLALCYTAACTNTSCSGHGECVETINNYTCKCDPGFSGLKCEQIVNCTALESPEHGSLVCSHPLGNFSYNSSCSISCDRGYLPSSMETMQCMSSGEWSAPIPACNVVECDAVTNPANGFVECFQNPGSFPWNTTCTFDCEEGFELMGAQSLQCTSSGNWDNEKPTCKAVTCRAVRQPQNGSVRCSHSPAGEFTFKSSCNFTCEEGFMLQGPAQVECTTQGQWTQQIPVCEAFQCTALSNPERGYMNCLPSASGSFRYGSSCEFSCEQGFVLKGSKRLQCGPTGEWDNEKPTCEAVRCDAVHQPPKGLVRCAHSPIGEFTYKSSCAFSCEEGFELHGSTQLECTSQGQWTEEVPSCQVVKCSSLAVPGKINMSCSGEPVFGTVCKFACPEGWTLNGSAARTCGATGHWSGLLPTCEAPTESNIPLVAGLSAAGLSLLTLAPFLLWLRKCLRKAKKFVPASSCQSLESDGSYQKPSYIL

Usually AC50 stands for the concentration at which the activity in the assay is half-maximal. Consider `O=C1c2ccccc2C(=O)N1CCc1noc(-c2ccc(CN3CCCCCC3)s2)n1`, for which the outcome in [1], in assay [2], in [3], in [4], in assay [5] and in [6] was inactive. Further, the result in assay [7], in assay [8], in assay [9], in [10], in assay [11] and in assay [12] was inactive. Moreover, the outcome in assay [13], in assay [14], in [15], in assay [16], in assay [17] and in assay [18] was inactive. In [20], the outcome was inactive. Also, the AC50 in [19] is 16900 nM (active).
For the compound `CN(C)c1ccc(C(=C2C=CC(=[N+](C)C)C=C2)c2ccc(N(C)C)cc2)cc1`, the AC50 was 3970 nM (active) in assay [1]; 1330 nM (active) in [2]; 2850 nM (active) in assay [3]; 438 nM (active) in assay [4]; 355 nM (active) in assay [5]; 1260 nM (active) in [6]. Further, the AC50 was 7670 nM (active) in assay [7]; 147 nM (active) in [8]; 269 nM (active) in assay [9]; 1130 nM (active) in assay [10]; 476 nM (active) in assay [11]; 662 nM (active) in assay [12]. Moreover, the AC50 in [13] is 1460 nM (active); in assay [14], 2510 nM (active); in assay [15] it was 1010 nM (active); in [16], 534 nM (active); in assay [17], 582 nM (active); in assay [18], 325 nM (active). Besides, in [19], the AC50 is 223 nM (active).
As for `O=C(O)c1ccccc1C(=O)OCc1ccccc1`, the result in assay [1], in assay [2], in [3], in assay [4], in assay [5] and in [6] was inactive. The result in assay [7], in [8], in assay [9], in [10], in assay [11] and in assay [12] was inactive. Moreover, the outcome in assay [13], in [14], in assay [15], in assay [16], in assay [17] and in assay [18] was inactive. Moreover, the result in [19] was inactive.
